# Assay outcomes: PubChem, several laboratories
# aSyn 5UTR inh: 5' untranslated region of α-synuclein, MLPCN primary screen. 300,000 tested, 0.82% active. inhibition, % (tested at 7.5 µM). alpha-synuclein 5'UTR reporter, inhibitor activity; in the data active = inhibition above about 60%;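 also: H4 neuroglioblastoma cells stably carrying SNCA 5'UTR luciferase fusion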
# BaF3 parental: parental Ba/F3 viability inhibition as JAK2V617F counter-screen; CellTiter-Glo ATP luminescence; inhibition, % at 5.6 µM; 220,000 tested, 1.1% active; AID 1486;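 active = inhibition above a per-campaign cutoff, the mean inhibition of all tested compounds plus 3 SD, cut at about 27% in these data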
# KLF5 inh: kruppel-like factor 5 inhibition; DLD-1 KLF5 promoter-luciferase reporter, luminescence; inhibition, % at 5 µM; 290,000 tested, 0.23% active; AID 1700;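 active = inhibition above a per-plate limit of that plate's mean compound inhibition plus 3 SD, cut at about 60% in these data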;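 also: higher means less KLF5 promoter-driven luciferase light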
# IEC-6 cytotox: IEC-6 cytotoxicity, counter-screen for KLF5 inhibitors | luminescence viability | inhibition, % at 5 µM | 290,000 tested, 0.78% active; in the data active = inhibition above about 22%
# Ba/F3 V617F tox: lowers viability of Ba/F3 cells expressing EpoR and JAK2V617F; ATP luminescence; inhibition, % at 5.6 µM; 220,000 tested, 1.1% active; AID 1446;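 active = inhibition above the campaign mean plus 3 SD over all tested compounds, cut at about 24% in these data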;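 also: cytokine-independent growth of Ba/F3 cells driven by EpoR plus mutant JAK2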
# APP transl inh: APP translation inhibition; SH-SY5Y APP 5'UTR-luciferase reporter, luminescence; inhibition, % at 2 µM; 190,000 tested, 0.82% active; AID 1285;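 active = inhibition above a set limit, derived from the sample mean plus 3 SD, cut at about 45% in these data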
# BaF3 parental 2: counter-screen for JAK2V617F inhibitors: parental Ba/F3 viability inhibitors; shares compounds with Ba/F3 V617F tox; CellTiter-Glo luminescence; cells kept alive by added IL-3; inhibition, % at 5.6 µM; 580 tested, 31% active;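 active = cell growth inhibition above the hit limit set in the earlier mutant JAK2 cell screen, cut at about 27% in these data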
# JAK2V617F conf: confirmation: loss of viability in JAK2V617F-dependent Ba/F3 cells; inhibition, % at 5.6 µM; 580 tested, 66% active; Ba/F3 EpoR-JAK2V617F viability, CellTiter-Glo luminescence; shares compounds with Ba/F3 V617F tox;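 active = mean inhibition above the hit cutoff derived in the earlier primary screen, cut at about 25% in these data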;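 also: higher means lower luminescence from reduced cell ATP and viability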
# A number is an active result; - = inactive; . = not tested or not shown. Hits are enriched below; roughly 2.2% of the tested compounds scored in any of these assays.
SMILES,aSyn 5UTR inh,BaF3 parental,KLF5 inh,IEC-6 cytotox,Ba/F3 V617F tox,APP transl inh,BaF3 parental 2,JAK2V617F conf
CN1/C(=C\C(=O)C[n+]2ccc(C(=O)c3ccccc3)cc2)C(C)(C)c2ccccc21,-,-,-,-,-,-,.,.
Cc1ccccc1-c1nn(-c2ccc(F)cc2F)cc1CNCCCN(C)C,-,-,-,-,26,-,-,-
O=C(O)C1OC(Oc2cc3oc(-c4ccccc4)cc(=O)c3c(O)c2O)C(O)C(O)C1O (configuration not stated),-,-,-,-,-,-,.,.
C#Cc1ccc([C@@H]2C=C(C(=O)N3CCN(Cc4ccc5c(c4)OCO5)CC3)O[C@H](OCC)[C@H]2CCCO)cc1,-,-,-,-,-,-,.,.
Cc1ccc(C)c(NC(=O)CSc2nnc(NC(=O)C3CC3)s2)c1,-,.,-,-,.,.,.,.
CC[n+]1c(/C=C/c2ccc(OC)c(OC)c2)ccc2ccccc21,-,.,-,-,.,.,.,.
Cc1cc(C)cc(NC(=O)CSc2nnc(CN3CCOCC3)n2C)c1,-,-,-,-,95,-,-,-
COc1cc(/C=N/N=C(N)N)ccc1OCc1ccc(Cl)cc1,-,-,-,22,35,-,35,45
COc1ccc(C(=O)O/N=C(\N)c2ccccc2)cc1,-,.,-,-,.,.,.,.
Cc1ccc(S(=O)(=O)NC(c2ccccc2)C(C)C(=O)n2nc(C)cc2C)cc1 (configuration not stated),-,-,-,-,64,-,-,-
Cc1ccc(C2CC(C(F)(F)F)n3nc(C(=O)NCc4ccco4)cc3N2)cc1 (configuration not stated),-,-,-,-,-,-,.,.
CCCCNC(=O)COC(=O)c1ccc(SC)cc1OC,-,-,-,-,-,-,.,.
COc1ccc(C2c3ccc4ccccc4c3Oc3ncn(CCCO)c(=N)c32)cc1OC (configuration not stated),-,-,-,-,81,.,-,-
COc1cc(CNCCN2CCOCC2)ccc1OCc1ccc(Cl)cc1,-,-,-,-,-,-,.,.
O/N=C/c1cccc[n+]1CCCCCC[n+]1ccccc1/C=N/O,-,.,-,-,.,.,.,.
CC(C)(C)N(Cc1ccccc1)C(=O)CCc1ccccc1,-,-,-,-,-,-,.,.
CCn1c(=O)[nH]c2ccccc2c1=O,-,-,-,-,-,-,.,.
COc1ccc(-n2cc(-c3ccc(Br)cc3)[nH]c2=S)cc1,-,-,-,-,-,-,.,.
CCN(CC(=O)Nc1ccc2c(c1)OCCO2)c1nc(-c2cccnc2)nc2ccccc12,-,-,-,-,-,-,.,.
O=C1OC(/C(=C\Nc2cc(Cl)ccc2O)[N+](=O)[O-])c2ccccc21 (configuration not stated),-,-,-,-,46,-,-,56
Cc1ccccc1CN1C(=O)CSc2ccc(C(=O)N3CCOCC3)cc21,-,-,-,-,33,-,-,-
CN1CCCNc2nc3ccccc3nc21,-,-,-,-,-,.,.,.
O=C1/C(=C/c2ccc(O)c(O)c2)SC(=S)N1Nc1ccccc1,-,-,-,-,38,-,-,67
Cc1cc(C)nc(/N=C(\N)Nc2ccc(OCc3ccccc3)cc2)n1,-,-,-,-,34,-,-,39
CC(C)c1cc(C(=O)N2CCCC(CCC(=O)N3CCN(c4ccccn4)CC3)C2)no1 (configuration not stated),-,-,-,-,32,.,-,-
SMILES,aSyn 5UTR inh,BaF3 parental,KLF5 inh,IEC-6 cytotox,Ba/F3 V617F tox,APP transl inh,BaF3 parental 2,JAK2V617F conf
CCOC(=O)CNC(=O)C1c2ccccc2C(=O)N(c2ccc(OC)cc2)C1c1ccc(OC)cc1 (configuration not stated),-,-,-,-,-,-,.,.
COc1ccc(NC(=O)n2nc(OC(=O)c3cccs3)cc2N)cc1,-,-,-,-,-,-,.,.
COc1ccc([N+](=O)[O-])c(S(=O)(=O)c2ccccc2)n1,-,-,-,-,93,.,34,85
CCOC(=O)Cc1csc(NC(=O)NC2(C(F)(F)F)Oc3ccc(Cl)cc3O2)n1 (configuration not stated),-,-,-,-,30,-,-,44
CCCC(O)(CCC)C(=O)NNc1ccc(C)cc1,-,-,-,-,-,.,.,.
COc1cc(/C=C2\NC(=S)NC2=O)ccc1OCc1cccc(C(=O)O)c1,-,.,-,-,.,.,.,.
N/C(=N\OC(=O)c1cc([N+](=O)[O-])ccc1Cl)c1ccccn1,-,-,-,-,-,.,.,.
Cc1cccnc1Nc1nc(-c2ccc(O)c(O)c2)cs1,-,-,-,-,81,-,-,93
CC1CCCC(NC(=O)NC(=O)CCl)C1C (configuration not stated),-,-,-,-,58,-,-,83
C=CCOc1nc2c(c(=O)n(C)c(=O)n2C)n1Cc1ccc(Cl)cc1,-,-,-,-,24,-,62,53
COc1ccc(C(=O)/C=C2/C(=O)Nc3ccccc32)cc1,-,.,-,-,.,.,.,.
Cc1ccc(N(CC(=O)Nc2cc(Cl)ccc2Oc2ccccc2)S(C)(=O)=O)cc1C,-,-,-,-,26,-,-,-
Cc1ccccc1Cn1c(=O)n(C)c(=O)c2sccc21,-,.,-,-,.,.,.,.
COc1ccccc1NC(=O)CSc1nnc(C2CCCCC2)n1-c1ccccc1,-,-,-,-,30,.,-,-
CN(C1CCCC1)C1CCN(C(=S)Nc2cc(F)cc(F)c2)CC1,-,-,-,-,31,-,-,32
N#CC(Cc1ccccc1)(Cc1ccccc1)C(=O)NN,-,.,-,-,.,.,.,.
NC(N)=Nc1cc2ccccc2c2ccccc12,-,-,-,-,28,.,-,33
C=CCOC(=O)C1=C(C)NC(SCC)=C(C#N)C1c1ccc(Cl)cc1 (configuration not stated),67,-,-,-,41,-,-,29
Cc1ccc2cc(CCNC(=O)CC(C)C)c(=O)[nH]c2c1,-,-,-,-,69,-,-,-
Cc1ccc(C)c(CN2CCSCC2)c1,-,.,-,-,.,.,.,.
Cc1nn(Cc2ccc(Cl)cc2Cl)c(C)c1NC(=O)CCl,-,-,-,-,30,-,-,64
